Source: PubChem
Only some compounds are listed: those with a hit (about 3.8% of all), similar ones and a draw of the others.
TIM10 inh – TIM10 yeast growth inhibition. S. cerevisiae TIM10 strain growth, BacTiter-Glo luminescence, 24 h. inhibition, % at 10 µM. 1.4% of 330,000 active. AID 463195;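 active = inhibition of 40% or more at the single tested concentration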;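 note: wild-type TIM10 isogenic control strain grown at permissive 25 °C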
NALP3 yeast inh – NALP3 inhibition in yeast | inhibition, % at 10 µM | Yeast reconstituted NLRP3/ASC/caspase-1, beta-gal luminescence, 24 h | 0.39% of 330,000 active;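 active = inhibition of 50% or more; inactive = inhibition below 50%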
tim23-1 inh – tim23-1 yeast growth inhibition | inhibition, % at 20 µM | S. cerevisiae tim23-1 growth, BacTiter-Glo luminescence, 24 h | 1.3% of 330,000 active;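 active = growth inhibition of the mutant yeast at or above 50%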;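 note: temperature-sensitive mutant grown at 25 °C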
tim10-1 inh – growth inhibitors of tim10-1 mutant yeast; S. cerevisiae tim10-1 ts strain growth, BacTiter-Glo, 24 h; inhibition, % at 20 µM; 2.2% of 330,000 active; AID 463190;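 active = inhibition of at least 40%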;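 note: mutant grown at 25 °C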
Yeast superoxide – caloric restriction mimetics inhibiting age-related superoxide in yeast | S. cerevisiae aged cells, superoxide DHE fluorescence; hits give low values | superoxide response (% of plate mean), % at 10 µM | 0.18% of 330,000 active | AID 2690;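 active = superoxide response under a set limit, about three screen SD below normal, cut at about 65% in these data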;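 note: yeast aged for seven days with compound at 30 °C before DHE staining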
NALP3 confirm – confirmation of NALP3 inhibitors in yeast. shares compounds with NALP3 yeast inh. yeast expressing human NALP3, luminescence. 81% of 1,300 active. inhibition, % at 10 µM; in the data active = inhibition above about 48%
Casp1 ASC ctr – counter-screen for NALP3 inhibitors: yeast caspase-1-ASC. shares compounds with NALP3 yeast inh. yeast expressing Caspase-1-ASC, luminescence counter screen. 66% of 1,000 active. inhibition, % at 10 µM. AID 488784
NALP3 yeast rt – retest-confirmed inhibitor of NALP3 in yeast; shares compounds with NALP3 yeast inh; yeast expressing human NALP3, luminescence read-out; inhibition, % at 10 µM; 53% of 1,000 active; AID 488794
Hits are given with their value; n = inactive; x = not tested or not shown. Cut-off read from the data, not from the text of the source, unless noted: active = inhibition above about 50%; inactive = the rest.

SMILES | TIM10 inh | NALP3 yeast inh | tim23-1 inh | tim10-1 inh | Yeast superoxide | NALP3 confirm | Casp1 ASC ctr | NALP3 yeast rt
COc1cccc(NC(=O)c2ccc(OC(F)(F)F)cc2)c1 | n | 50 | n | n | x | 63 | n | n
CCOC(=O)c1cnc(SC)nc1N1CCCC1 | n | 56 | n | n | n | 52 | 56 | n
CCOc1cc(C=O)ccc1OCCSc1ccc(C)cc1 | n | 65.3 | n | n | n | 69.5 | 65.2 | n
CCCCCC[N+](C)(C)CCSSCC[N+](C)(C)CCCCCC | n | n | n | n | n | x | x | x
C=CCc1ccc(OCCn2nnc3ccccc32)c(OC)c1 | n | 53.1 | n | n | n | 63.2 | 50.2 | n
CCCCCCCCNc1ncnc2ccccc12 | n | 81.6 | n | n | n | 76.3 | 79.8 | 78.8
CN(CC(=O)N1CCc2ccccc2C1)c1ccccc1 | n | 55 | n | n | n | n | n | 55
COc1cc2ccccc2cc1C(=O)NC(=S)Nc1nnn(C)n1 | n | n | n | n | n | x | x | x
Cc1ccc2nc(C)c3c(c2c1)SCC3 | n | n | n | n | n | x | x | x
O=C(NCc1ccc(Cl)cc1)NCC(F)(F)F | n | n | n | n | n | x | x | x
COC(=O)COc1ccc(-c2nccc(-c3ccc(Br)cc3)n2)cc1 | n | n | n | n | n | x | x | x
Cc1cc2n(n1)C(c1cccs1)Nc1ccccc1-2 (stereo unspecified) | n | n | n | n | n | x | x | x
CC1CCCN(c2ncnc3c2cnn3-c2ccccc2)C1 (stereo unspecified) | n | 53.8 | n | n | n | 61.5 | x | x
CCn1c(SCC(=O)NCC2CCCO2)nnc1-c1ccc(S(=O)(=O)N2CCN(C)CC2)cc1 (stereo unspecified) | n | n | n | n | n | x | x | x
COc1ccc(OCC(=O)c2c[nH]c3ccccc23)cc1 | n | n | n | n | n | x | x | x
CCOC(=O)Cc1csc(NC(=O)CN2CCOCC2)n1 | n | n | n | n | n | x | x | x
Clc1ccc(SCc2nc3ccccc3[nH]2)cc1 | n | n | n | n | n | x | x | x
O=C(O)c1ccc(-c2ccc(Cl)cc2Cl)o1 | n | n | n | n | n | x | x | x
c1ccc(-n2ncc3c(N4CCCCC4)ncnc32)cc1 | n | 59.6 | n | n | n | 60.7 | 69.3 | 60.8
CC(NC(=O)CN(C)CC(=O)Nc1ccc(F)c(F)c1F)c1ccccc1 (stereo unspecified) | n | n | n | n | n | x | x | x
COC(=O)C1C2C=CC3(CN(c4cccc(Cl)c4)C(=O)C13)O2 (stereo unspecified) | n | n | n | n | n | x | x | x
CCOc1ccc2nc(N/C(N)=N/C(=S)Nc3ccc(C)c(C)c3)nc(C)c2c1 | n | n | n | n | n | x | x | x
COC(=O)c1ccccc1NC(=O)C1CCCN(S(=O)(=O)c2ccc(OC)cc2)C1 (stereo unspecified) | n | 64.2 | n | n | n | 76.8 | 62.6 | 60.4
CCCOc1cc(C)c(S(=O)(=O)N2CCOCC2)cc1C | n | 57 | n | n | n | 52 | x | x
NCCC(=O)NCCc1cnc[nH]1 | n | 66 | n | n | n | 76 | 63 | 72
SMILES | TIM10 inh | NALP3 yeast inh | tim23-1 inh | tim10-1 inh | Yeast superoxide | NALP3 confirm | Casp1 ASC ctr | NALP3 yeast rt
O=C(C1CCN(S(=O)(=O)c2cc(Cl)ccc2Cl)CC1)N1CCCC1 | n | n | n | n | n | x | x | x
Cc1cccc(N2CCN(CC(O)COc3ccccc3Cl)CC2)c1 (stereo unspecified) | n | 50.4 | n | n | n | 64.2 | n | n
COc1cc(C)ccc1OCCOc1ccccc1Cl | n | 51 | n | n | n | 49 | n | n
O=c1c2cc(Br)ccc2nc(-c2ccc([N+](=O)[O-])cc2)n1O | n | 53 | n | n | n | 79 | n | 62
CCCSc1nnc(Sc2nnnn2-c2ccccc2)s1 | n | 58 | n | n | n | 66 | 60 | n
CC(=O)c1cnc2nc(SCc3ccc(Cl)cc3)nn2c1C | n | 52.8 | n | n | n | 71.3 | 64.3 | 50.5
CCCCn1nc(C(=O)Nc2ccccc2N2CCCC2)c2ccccc2c1=O | n | n | n | n | n | x | x | x
CN(C(=O)COC(=O)c1ccc([N+](=O)[O-])cc1)c1ccccc1 | n | n | n | n | n | x | x | x
